The record followed here is PubChem BioAssay (Tox21).

The nature of assay [1]: qHTS assay to test for compound auto fluorescence at 535 nm (green) in HEK293 cells (AID 720680). (In qHTS, concentration-response curves come from the screen itself.)
Assay [2] in a line: qHTS assay to test for compound auto fluorescence at 460 nm (blue) in HEK293 cell free culture (AID 720681). An outline of the steps: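 Compounds were added to cell-free DMEM with 10% FBS and fluorescence read directly. The blue channel used 405 nm excitation and 460 nm emission, with triamterene as the reference fluorophore.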
Assay [3] is described as follows: qHTS assay to test for compound auto fluorescence at 535 nm (green) in HEK293 cell free culture (AID 720682). An outline of the steps:
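Each library compound, or DMSO control, is added by pintool to medium alone, comprising DMEM and 10% FBS. Emission at 535 nm following 485 nm excitation is quantified against fluorescein.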

Assay [4] can be described thus: qHTS assay to test for compound auto fluorescence at 590 nm (red) in HEK293 cell free culture (AID 720683). The procedure, abridged:
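Cell-free wells of DMEM with 10% FBS received compound, and intrinsic fluorescence was read at excitation/emission 540/590 nm. Values expressed as equivalence to Rose Bengal sodium.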

Assay [5] in a line: qHTS assay to test for compound auto fluorescence at 590 nm (red) in HepG2 cell free culture (AID 720684). An outline of the steps:
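Auto fluorescence equivalency versus Rose Bengal sodium, red channel Ex/Em 540/590 nm; compounds in cell-free MEM/10% FBS; DMSO vehicle control.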

Assay [6] in a line: qHTS assay to test for compound auto fluorescence at 460 nm (blue) in HepG2 cell free culture (AID 720685). An outline of the steps: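 Cell-free plates of MEM plus 10% FBS received 23 nL compound or DMSO vehicle; blue-channel (405/460 nm) intensity scored against triamterene as reference fluorophore.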
Assay [7] can be described thus: qHTS assay to test for compound auto fluorescence at 535 nm (green) in HepG2 cell free culture (AID 720686).
The nature of assay [8]: qHTS assay to test for compound auto fluorescence at 460 nm (blue) in HepG2 cells (AID 720687). The procedure, abridged:
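HepG2 cells in MEM with 10% FBS, attached overnight at 37 C, were exposed to compound or DMSO for 1 hr at 37 C, 5% CO2. Blue fluorescence was read at 405/460 nm, with triamterene as reference fluorophore.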

In assay [9] the target is Glucocorticoid receptor (Homo sapiens) (UniProt P04150). In words: qHTS assay to identify small molecule agonists of the glucocorticoid receptor (GR) signaling pathway (AID 720691; active means well fitted activation curve with a large enough effect in the signal ratio in the repeat runs, not every such curve was filed as active; the % refers to the signal ratio). The procedure, abridged: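 A HeLa cervical cancer line expressing GR and a glucocorticoid response element-driven beta-lactamase gene is treated with compounds for 18 h; LiveBLAzer B/G FRET substrate is then applied and fluorescence read.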
Glucocorticoid receptor (Homo sapiens), sequence (P04150 whole entry, looked up): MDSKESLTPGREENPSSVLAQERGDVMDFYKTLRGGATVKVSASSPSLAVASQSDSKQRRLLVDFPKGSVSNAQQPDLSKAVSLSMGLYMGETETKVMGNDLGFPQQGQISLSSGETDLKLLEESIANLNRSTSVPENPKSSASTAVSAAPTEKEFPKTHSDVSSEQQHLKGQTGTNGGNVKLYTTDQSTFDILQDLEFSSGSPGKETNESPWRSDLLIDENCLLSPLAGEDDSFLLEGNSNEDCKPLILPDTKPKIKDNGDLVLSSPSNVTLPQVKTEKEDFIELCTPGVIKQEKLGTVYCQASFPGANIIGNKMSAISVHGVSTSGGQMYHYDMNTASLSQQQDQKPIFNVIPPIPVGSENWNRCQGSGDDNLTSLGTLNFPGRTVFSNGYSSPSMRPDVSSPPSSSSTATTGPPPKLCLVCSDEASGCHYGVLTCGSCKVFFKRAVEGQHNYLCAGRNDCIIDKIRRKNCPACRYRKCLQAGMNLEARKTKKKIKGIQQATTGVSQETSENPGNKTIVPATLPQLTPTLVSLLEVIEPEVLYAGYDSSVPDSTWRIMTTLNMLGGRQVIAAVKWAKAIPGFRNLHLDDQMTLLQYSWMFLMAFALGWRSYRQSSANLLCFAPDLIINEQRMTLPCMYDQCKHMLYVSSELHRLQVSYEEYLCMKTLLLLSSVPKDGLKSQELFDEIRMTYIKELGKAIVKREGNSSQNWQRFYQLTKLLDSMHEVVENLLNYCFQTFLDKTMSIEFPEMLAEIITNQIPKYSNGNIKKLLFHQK

Assay [10] in a line: qHTS assay to identify small molecule antagonists of the glucocorticoid receptor (GR) signaling pathway - cell viability counter screen (AID 720693). Further: nearly all actives have a fitted effect of over 55% in size.
The nature of assay [11]: qHTS assay for identifying genotoxic compounds that show differential cytotoxicity against isogenic chicken DT40 cell lines with known DNA damage response pathways - wild type cell line (AID 743012). Further: nearly all actives have a fitted effect of over 60% in size. The procedure, abridged:
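300 wt DT40 cells/well; cpd (DMSO) pintool-transferred after ~0.5 h at 37 C/5% CO2; 40 h incubation; CellTiter-Glo added, 30 min RT; luminescence read.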

Assay [12] in a line: qHTS assay for identifying genotoxic compounds that show differential cytotoxicity against isogenic chicken DT40 cell lines with known DNA damage response pathways - Rev3 mutant cell line (AID 743014). Further: nearly all actives have a fitted effect of over 55% in size. Further: potency means the concentration at half of the fitted maximal effect.
Assay [13] can be described thus: qHTS assay for identifying genotoxic compounds that show differential cytotoxicity against isogenic chicken DT40 cell lines with known DNA damage response pathways - Rad54/Ku70 mutant cell line (AID 743015). Further: nearly all actives have a fitted effect of over 60% in size. Further: potency means the concentration at half of the fitted maximal effect.
The nature of assay [14]: qHTS assay to identify small molecule antagonists of the androgen receptor (AR) signaling pathway using the MDA cell line - cell viability counter screen (AID 743041; further: nearly all actives have a fitted effect of over 45% in size). An outline of the steps: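 Compound exposure lasted 16 h at 37C in MDA-kb2 AR-luc cells stimulated with R1881. Protease-based CellTiter-Fluor reagent was applied for the final 30 min and fluorescence measured.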

For assay [15], the target named is Glucocorticoid receptor (Homo sapiens) (UniProt P04150). In words: qHTS assay to identify small molecule antagonists of the glucocorticoid receptor (GR) signaling pathway (AID 720692; active means well fitted inhibition curve with a large enough effect in the signal ratio in the repeat runs, not every such curve was filed as active; the % refers to the signal ratio; further: potency means the concentration at half of the fitted maximal effect). The procedure, abridged: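 GRE-bla HeLa line, dex-stimulated (5 nM final). Compound exposure 18 h, 37 C. Beta-lactamase FRET read after 2 h RT substrate.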
Assay [16] can be described thus: qHTS assay to identify small molecule antagonists of the androgen receptor (AR) signaling pathway - cell viability counter screen (AID 743033; further: nearly all actives have a fitted effect of over 45% in size; further: potency means the concentration at half of the fitted maximal effect).
Assay [17] has as its target Androgen receptor (Homo sapiens) (UniProt P10275). Nature of the assay: qHTS assay to identify small molecule antagonists of the androgen receptor (AR) signaling pathway (AID 743035; active means well fitted inhibition curve with a large enough effect in the signal ratio in the repeat runs, not every such curve was filed as active; the % refers to the signal ratio). The procedure, abridged: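 In this cell-based reporter screen, compounds were tested in concentration series against R1881-activated HEK293 cells expressing beta-lactamase under UAS control; after 16 h at 37C, FRET substrate was added and fluorescence read 2 h later.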

For assay [18] the target is unchanged. Nature of the assay: qHTS assay to identify small molecule agonists of the androgen receptor (AR) signaling pathway (AID 743036; active means well fitted activation curve with a large enough effect in the signal ratio in the repeat runs, with a control signal flat, not every such curve was filed as active; the % refers to the signal ratio). An outline of the steps: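 Following a 4 h settling period, AR-UAS-bla HEK293 cells were dosed with compounds for 16 h at 37C. A 2 h room-temperature incubation with LiveBLAzer B/G FRET substrate preceded the fluorescence measurement.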

Assay [19] shares this target. In words: qHTS assay to identify small molecule agonists of the androgen receptor (AR) signaling pathway using the MDA cell line (AID 743040; further: nearly all actives have a fitted effect of over 20% in size). The procedure, abridged: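 Testing was done with the MDA-kb2 AR-luc line, a human breast carcinoma stably transfected with MMTV-luciferase containing AR and GR response elements. Cells were exposed 16 h at 37C before ONE-Glo luminescence detection.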

Assay [20] has the same target. Nature of the assay: qHTS assay to identify small molecule antagonists of the androgen receptor (AR) signaling pathway using the MDA cell line (AID 743042; further: nearly all actives have a fitted effect of over 55% in size). The procedure, abridged: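 MDA-kb2 breast carcinoma cells carrying MMTV-luciferase (AR/GR responsive) were co-treated with compounds and the agonist R1881 for 16 h at 37C. Inhibition read as ONE-Glo luminescence; CellTiter-Fluor fluorescence measured in parallel for cytotoxicity.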

Unmarked numbers belong to inactive results. Records with an inconclusive call do not appear. Calls of active or inactive are those of the source. Unless noted, the call rests on the fitted dose curve; in most records, active means well fitted curve in the direction sought with a large enough effect in the repeat runs; inconclusive means weak or mixed curves; inactive means no such curve, though single readings can be large; an effect the other way counts as inactive or inconclusive.

Androgen receptor (Homo sapiens), sequence (P10275 whole entry, looked up): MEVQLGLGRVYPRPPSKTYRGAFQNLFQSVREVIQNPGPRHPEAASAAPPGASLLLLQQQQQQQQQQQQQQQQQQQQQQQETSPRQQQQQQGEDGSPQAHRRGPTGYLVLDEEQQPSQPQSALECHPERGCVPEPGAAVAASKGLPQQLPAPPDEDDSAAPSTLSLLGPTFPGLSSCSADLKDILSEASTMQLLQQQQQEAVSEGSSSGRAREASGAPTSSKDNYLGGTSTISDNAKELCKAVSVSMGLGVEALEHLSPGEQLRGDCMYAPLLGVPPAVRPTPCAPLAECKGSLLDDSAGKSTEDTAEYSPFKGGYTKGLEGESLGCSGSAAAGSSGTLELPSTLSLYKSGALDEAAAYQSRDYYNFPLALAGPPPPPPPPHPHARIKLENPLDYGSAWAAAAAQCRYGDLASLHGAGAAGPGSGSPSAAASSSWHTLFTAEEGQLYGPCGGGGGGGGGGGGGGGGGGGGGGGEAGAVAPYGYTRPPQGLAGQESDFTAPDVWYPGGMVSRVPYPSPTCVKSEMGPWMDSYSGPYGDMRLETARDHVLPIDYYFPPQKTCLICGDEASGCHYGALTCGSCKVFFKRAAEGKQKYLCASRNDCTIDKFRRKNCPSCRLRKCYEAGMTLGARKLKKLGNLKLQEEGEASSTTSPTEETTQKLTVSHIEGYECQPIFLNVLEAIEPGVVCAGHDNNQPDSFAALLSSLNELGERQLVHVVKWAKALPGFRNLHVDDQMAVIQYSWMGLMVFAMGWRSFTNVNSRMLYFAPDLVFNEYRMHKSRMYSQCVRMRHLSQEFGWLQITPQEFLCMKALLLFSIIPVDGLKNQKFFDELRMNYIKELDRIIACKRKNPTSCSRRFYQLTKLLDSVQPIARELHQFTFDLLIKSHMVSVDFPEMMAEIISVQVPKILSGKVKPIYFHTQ

On to `CC(C)NCC(O)c1ccc(N)c(C#N)c1` (stereo not drawn), for which the result in assay [1], in assay [2], in assay [3], in assay [4], in assay [5] and in assay [6] was inactive. Also, the outcome in assay [7], in [8] and in [9] was inactive. In addition, the Potency result in [10], in [11], in assay [12], in assay [13] and in assay [14] was “inactive” in each case.
Regarding `Nc1ccccc1Cl`, the result in assay [1], in assay [2], in assay [3], in [4], in assay [5] and in assay [6] was inactive. In addition, the compound was called inactive in [7], in assay [8], in assay [18] and in [20]. The Potency result in assay [15], in assay [10], in assay [11], in assay [12], in [13] and in assay [16] was “inactive” throughout. Moreover, the Potency result in assay [17], in assay [19] and in [14] was “inactive” in each case.
For the compound `N#CC(CCc1ccc(Cl)cc1)(Cn1cncn1)c1ccccc1` (stereo not drawn), the call in assay [1], in assay [2], in assay [3], in assay [4], in assay [5] and in assay [6] was inactive. Further, the compound was called inactive in [7], in assay [8] and in assay [18]. Further, the Potency in [15] is 49 µM (active); in assay [12] it was 13.7 µM (active); in [13], 13.7 µM (active); in assay [16], 49 µM (active). Further, the Potency result in [10] and in assay [19] was “inactive” throughout.
Regarding `Fc1ccc(C2(Cn3cncn3)OC2c2ccccc2Cl)cc1` (stereo not drawn), the compound was called inactive in assay [1], in assay [2], in assay [3], in assay [4], in assay [5] and in assay [6]. The compound was called inactive in assay [7], in [8] and in assay [9]. Further, the Potency entry in [10] and in assay [14] was “inactive” each time. In addition, the Potency in assay [12] is 34.4 µM (active); in assay [13] it was 27.3 µM (active).
Turning to `CNC(=O)Oc1cccc(C(C)C)c1`, the compound was classed as inactive in assay [1], in assay [2], in assay [3], in assay [4], in assay [5] and in assay [6]. Also, the outcome in [7], in assay [8] and in [9] was inactive. In addition, the Potency entry in assay [10], in [12], in [13], in assay [16] and in assay [14] was “inactive” in each case.
In the case of `CCN(Cc1ccc(Cl)nc1)/C(=C/[N+](=O)[O-])NC`, the call in assay [1], in [2], in assay [3], in [4], in [5] and in [6] was inactive. Further, the call in [7], in [8] and in [9] was inactive. The Potency entry in assay [10], in [12], in assay [13], in [16] and in assay [14] was “inactive” each time.
With `CNC(=O)N(C)c1nc2ccccc2s1`, the call in assay [1], in assay [2], in assay [3], in assay [4], in assay [5] and in assay [6] was inactive. The compound was classed as inactive in [7], in assay [8], in assay [9] and in [20]. For the same compound, the Potency result in assay [10], in assay [11], in assay [13], in assay [16], in [19] and in [14] was “inactive” in each case.
Turning to `COC(=O)C(c1ccccc1)C1CCCCN1` (stereo not drawn), the compound was called inactive in assay [1], in [2], in assay [3], in assay [4], in assay [5] and in [6]. Besides, the outcome in [7], in [8], in [18] and in assay [20] was inactive. In addition, the Potency result in assay [15], in [10], in [11], in assay [12], in [13] and in assay [16] was “inactive” each time. For the same compound, the Potency entry in assay [17], in assay [19] and in assay [14] was “inactive” each time.
Turning to `CC1(C)COP(Oc2ccccc2)OC1`, the compound was classed as inactive in assay [1], in [2], in [3], in assay [4], in [5] and in assay [6]. The compound was classed as inactive in assay [7], in assay [8], in [18] and in assay [20]. Moreover, the Potency result in assay [15], in [10], in [11], in [12], in [13] and in [16] was “inactive” throughout. In addition, the Potency entry in assay [17], in assay [19] and in assay [14] was “inactive” in each case.
Take `CC1CCC(=O)O1` (stereo not drawn): the compound was called inactive in assay [1], in assay [2], in [3], in assay [4], in assay [5] and in assay [6]. Also, the compound was called inactive in assay [7] and in assay [8]. Moreover, the Potency result in assay [15], in assay [10], in assay [12], in [13], in [16] and in [14] was “inactive” in each case.
With `Clc1cccc(N2CCNCC2)c1`, the compound was classed as inactive in [1], in assay [2], in [3], in assay [4], in assay [5] and in [6]. Also, the compound was called inactive in assay [7], in assay [8] and in [9]. Also, the Potency entry in [10], in assay [16] and in assay [14] was “inactive” throughout.
Regarding `O=C1CN=C(c2ccccc2)c2cc([N+](=O)[O-])ccc2N1`, the compound was classed as inactive in assay [1], in assay [2], in assay [3], in [4], in assay [5] and in [6]. The outcome in assay [7] and in [8] was inactive. The Potency entry in [15], in assay [10], in assay [11], in assay [12], in [13] and in [16] was “inactive” in each case. In addition, the Potency entry in assay [14] is “inactive”.
As for `ClC(Cl)Br`, the compound was classed as inactive in [1], in [2], in assay [3], in assay [4], in assay [5] and in [6]. The compound was called inactive in [7], in assay [8] and in assay [9]. Moreover, the Potency result in assay [11], in [12], in assay [13], in assay [16] and in assay [14] was “inactive” throughout.
